Experiment [1] has as its target Sphingosine kinase 1 (Homo sapiens) (UniProt Q9NYA1). Conditions: at 1 µM.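 Note: mean SPHK1 inhibition value reported from the GSK PKIS kinase panel screen.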
The target of experiment [2] is T1, Sphingosine kinase 2 (Homo sapiens) (UniProt Q9NRA0).
T1 sequence (whole entry): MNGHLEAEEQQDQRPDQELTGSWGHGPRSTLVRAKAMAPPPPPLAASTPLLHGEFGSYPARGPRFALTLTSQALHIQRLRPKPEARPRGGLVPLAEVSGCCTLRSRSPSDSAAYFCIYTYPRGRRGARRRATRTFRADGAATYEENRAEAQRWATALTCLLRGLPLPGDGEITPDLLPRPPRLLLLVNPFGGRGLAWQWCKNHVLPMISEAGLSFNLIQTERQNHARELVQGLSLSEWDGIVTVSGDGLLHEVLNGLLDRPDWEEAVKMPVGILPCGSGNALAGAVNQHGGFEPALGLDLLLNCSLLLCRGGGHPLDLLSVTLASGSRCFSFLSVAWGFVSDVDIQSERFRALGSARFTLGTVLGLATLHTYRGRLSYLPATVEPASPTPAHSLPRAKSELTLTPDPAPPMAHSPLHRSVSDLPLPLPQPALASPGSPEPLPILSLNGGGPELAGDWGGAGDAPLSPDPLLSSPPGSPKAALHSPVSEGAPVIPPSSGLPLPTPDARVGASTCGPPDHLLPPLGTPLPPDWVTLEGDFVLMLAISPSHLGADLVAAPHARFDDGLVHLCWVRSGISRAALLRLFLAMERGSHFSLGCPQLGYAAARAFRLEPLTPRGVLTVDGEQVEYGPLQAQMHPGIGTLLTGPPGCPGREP
Conditions: at 0.1 µM.

In experiment [3] the target is T1, Sphingosine kinase 2 (Homo sapiens). Conditions: at 1 µM.
Experiment [4] has as its target Casein kinase II subunit alpha (Homo sapiens) (UniProt P68400). Conditions: at 0.1 µM.
Experiment [5] has the same target. As to conditions: at 1 µM.
In experiment [6] the target is T2, Inhibitor of nuclear factor kappa-B kinase subunit alpha (Homo sapiens) (UniProt O15111).
T2 sequence (whole entry): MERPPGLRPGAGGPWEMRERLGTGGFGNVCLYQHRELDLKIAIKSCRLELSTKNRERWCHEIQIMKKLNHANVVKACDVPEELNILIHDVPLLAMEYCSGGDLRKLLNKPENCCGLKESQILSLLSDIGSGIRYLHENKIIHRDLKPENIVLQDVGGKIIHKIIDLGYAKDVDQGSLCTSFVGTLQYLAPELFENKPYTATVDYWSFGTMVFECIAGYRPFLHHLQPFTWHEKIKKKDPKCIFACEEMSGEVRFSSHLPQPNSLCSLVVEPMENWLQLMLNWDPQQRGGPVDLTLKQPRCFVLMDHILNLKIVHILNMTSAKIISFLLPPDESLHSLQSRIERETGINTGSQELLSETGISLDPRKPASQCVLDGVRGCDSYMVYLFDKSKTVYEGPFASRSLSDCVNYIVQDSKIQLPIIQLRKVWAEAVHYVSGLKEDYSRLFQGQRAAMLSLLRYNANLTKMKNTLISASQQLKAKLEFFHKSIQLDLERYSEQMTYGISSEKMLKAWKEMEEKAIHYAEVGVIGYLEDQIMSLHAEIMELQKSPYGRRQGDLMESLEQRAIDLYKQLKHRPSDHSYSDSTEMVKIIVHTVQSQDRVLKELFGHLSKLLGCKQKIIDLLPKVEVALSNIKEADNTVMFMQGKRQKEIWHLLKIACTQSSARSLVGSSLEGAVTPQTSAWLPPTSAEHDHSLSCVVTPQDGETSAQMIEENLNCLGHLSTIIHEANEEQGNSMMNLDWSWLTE
As to conditions: at 0.1 µM.

For experiment [7], the target named is T2, Inhibitor of nuclear factor kappa-B kinase subunit alpha (Homo sapiens). Conditions: at 1 µM.
Experiment [8] has as its target T3, Inhibitor of nuclear factor kappa-B kinase subunit beta (Homo sapiens) (UniProt O14920).
T3 sequence (whole entry): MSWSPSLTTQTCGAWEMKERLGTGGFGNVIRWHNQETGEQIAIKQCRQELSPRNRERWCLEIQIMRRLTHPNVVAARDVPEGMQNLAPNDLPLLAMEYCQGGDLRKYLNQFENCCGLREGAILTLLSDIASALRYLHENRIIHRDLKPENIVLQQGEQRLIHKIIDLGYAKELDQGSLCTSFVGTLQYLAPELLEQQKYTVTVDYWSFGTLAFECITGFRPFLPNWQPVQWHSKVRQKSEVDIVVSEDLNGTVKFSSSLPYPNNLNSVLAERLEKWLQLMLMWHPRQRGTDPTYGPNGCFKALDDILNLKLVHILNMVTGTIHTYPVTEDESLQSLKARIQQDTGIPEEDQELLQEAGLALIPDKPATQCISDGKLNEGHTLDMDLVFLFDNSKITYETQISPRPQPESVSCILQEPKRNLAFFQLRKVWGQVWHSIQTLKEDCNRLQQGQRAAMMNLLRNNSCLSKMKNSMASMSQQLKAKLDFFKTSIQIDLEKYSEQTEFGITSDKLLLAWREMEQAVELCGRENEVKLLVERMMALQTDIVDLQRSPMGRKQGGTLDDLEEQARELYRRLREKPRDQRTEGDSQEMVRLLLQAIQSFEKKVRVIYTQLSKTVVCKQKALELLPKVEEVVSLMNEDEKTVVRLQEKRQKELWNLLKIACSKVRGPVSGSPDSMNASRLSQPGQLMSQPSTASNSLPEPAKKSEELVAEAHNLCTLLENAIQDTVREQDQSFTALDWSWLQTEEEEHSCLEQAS
Conditions: at 0.1 µM.

Experiment [9] concerns the target T3, Inhibitor of nuclear factor kappa-B kinase subunit beta (Homo sapiens). As to conditions: at 1 µM.
Experiment [10] deals with T4, Inhibitor of nuclear factor kappa-B kinase subunit epsilon (Homo sapiens) (UniProt Q14164).
T4 sequence (whole entry): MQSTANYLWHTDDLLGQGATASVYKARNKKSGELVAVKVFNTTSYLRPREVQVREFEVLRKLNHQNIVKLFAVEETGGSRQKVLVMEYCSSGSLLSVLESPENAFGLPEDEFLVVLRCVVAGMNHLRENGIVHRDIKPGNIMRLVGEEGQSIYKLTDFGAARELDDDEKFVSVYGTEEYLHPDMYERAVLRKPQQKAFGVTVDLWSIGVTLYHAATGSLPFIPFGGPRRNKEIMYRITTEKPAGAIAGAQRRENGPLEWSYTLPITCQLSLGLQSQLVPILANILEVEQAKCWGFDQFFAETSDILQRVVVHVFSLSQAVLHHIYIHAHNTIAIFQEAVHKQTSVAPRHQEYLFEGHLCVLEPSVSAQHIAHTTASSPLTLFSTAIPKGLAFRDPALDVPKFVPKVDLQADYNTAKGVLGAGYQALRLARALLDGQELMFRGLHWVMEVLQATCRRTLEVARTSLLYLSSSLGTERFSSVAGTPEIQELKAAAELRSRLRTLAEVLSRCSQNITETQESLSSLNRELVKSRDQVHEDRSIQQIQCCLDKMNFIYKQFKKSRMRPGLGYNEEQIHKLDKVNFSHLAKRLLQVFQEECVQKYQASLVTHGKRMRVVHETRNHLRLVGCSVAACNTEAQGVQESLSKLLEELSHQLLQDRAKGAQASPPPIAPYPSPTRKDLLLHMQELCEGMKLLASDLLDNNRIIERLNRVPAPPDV
As to conditions: at 0.1 µM.

The target of experiment [11] is T4, Inhibitor of nuclear factor kappa-B kinase subunit epsilon (Homo sapiens). As to conditions: at 1 µM.
The target of experiment [12] is T5, Serine/threonine-protein kinase Nek1 (Homo sapiens) (UniProt Q96PY6).
T5 sequence (whole entry): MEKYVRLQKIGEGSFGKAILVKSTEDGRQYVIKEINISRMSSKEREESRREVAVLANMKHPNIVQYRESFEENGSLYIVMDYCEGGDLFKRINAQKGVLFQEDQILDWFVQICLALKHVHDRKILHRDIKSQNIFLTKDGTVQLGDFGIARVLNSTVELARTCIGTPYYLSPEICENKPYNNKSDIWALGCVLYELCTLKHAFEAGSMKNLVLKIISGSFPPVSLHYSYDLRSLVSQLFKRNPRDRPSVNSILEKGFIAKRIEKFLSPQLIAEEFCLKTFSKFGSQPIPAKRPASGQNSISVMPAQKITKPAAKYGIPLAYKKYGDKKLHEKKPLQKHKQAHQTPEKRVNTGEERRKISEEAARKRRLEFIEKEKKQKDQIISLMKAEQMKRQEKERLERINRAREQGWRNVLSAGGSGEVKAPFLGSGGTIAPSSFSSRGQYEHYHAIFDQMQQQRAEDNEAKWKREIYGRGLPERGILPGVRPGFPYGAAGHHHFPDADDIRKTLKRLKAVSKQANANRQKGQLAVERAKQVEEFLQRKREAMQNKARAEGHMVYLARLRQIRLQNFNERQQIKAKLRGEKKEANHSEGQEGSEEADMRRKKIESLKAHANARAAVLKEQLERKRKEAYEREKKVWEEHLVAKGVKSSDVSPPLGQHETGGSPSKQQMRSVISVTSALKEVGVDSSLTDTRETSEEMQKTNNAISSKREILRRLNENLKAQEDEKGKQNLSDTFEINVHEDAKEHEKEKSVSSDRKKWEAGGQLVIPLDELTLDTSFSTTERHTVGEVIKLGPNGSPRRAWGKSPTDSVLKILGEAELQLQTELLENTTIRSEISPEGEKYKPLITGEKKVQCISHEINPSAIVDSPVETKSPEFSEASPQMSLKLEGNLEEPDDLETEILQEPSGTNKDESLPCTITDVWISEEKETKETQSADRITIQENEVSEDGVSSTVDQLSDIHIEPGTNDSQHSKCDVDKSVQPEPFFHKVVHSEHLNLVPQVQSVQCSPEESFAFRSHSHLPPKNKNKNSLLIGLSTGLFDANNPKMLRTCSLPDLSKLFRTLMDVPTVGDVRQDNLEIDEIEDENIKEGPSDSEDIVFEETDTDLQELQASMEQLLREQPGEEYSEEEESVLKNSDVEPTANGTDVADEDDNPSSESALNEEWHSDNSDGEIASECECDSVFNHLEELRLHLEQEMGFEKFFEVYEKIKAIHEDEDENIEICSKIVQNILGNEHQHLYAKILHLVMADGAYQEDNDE
Conditions: at 0.1 µM.

The target of experiment [13] is T5, Serine/threonine-protein kinase Nek1 (Homo sapiens). Conditions: at 1 µM.
Experiment [14] deals with T6, Serine/threonine-protein kinase Nek2 (Homo sapiens) (UniProt P51955).
T6 sequence (whole entry): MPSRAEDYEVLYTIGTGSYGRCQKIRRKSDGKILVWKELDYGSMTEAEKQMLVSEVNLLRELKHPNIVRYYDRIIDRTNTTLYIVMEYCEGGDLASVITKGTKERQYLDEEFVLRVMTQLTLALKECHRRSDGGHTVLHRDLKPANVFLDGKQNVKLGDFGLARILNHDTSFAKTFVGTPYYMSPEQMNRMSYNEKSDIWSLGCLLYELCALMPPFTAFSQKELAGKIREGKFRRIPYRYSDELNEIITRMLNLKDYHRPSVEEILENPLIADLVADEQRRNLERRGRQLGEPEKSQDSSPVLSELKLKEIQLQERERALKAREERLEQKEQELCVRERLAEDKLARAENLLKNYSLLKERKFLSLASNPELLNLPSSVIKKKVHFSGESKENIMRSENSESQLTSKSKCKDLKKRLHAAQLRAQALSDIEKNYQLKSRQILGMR
Conditions: at 0.1 µM.

Experiment [15] has as its target T6, Serine/threonine-protein kinase Nek2 (Homo sapiens). As to conditions: at 1 µM.
For experiment [16], the target named is Serine/threonine-protein kinase Nek6 (Homo sapiens) (UniProt Q9HC98). Conditions: at 0.1 µM.
Serine/threonine-protein kinase Nek6 (Homo sapiens), sequence (Q9HC98 whole entry): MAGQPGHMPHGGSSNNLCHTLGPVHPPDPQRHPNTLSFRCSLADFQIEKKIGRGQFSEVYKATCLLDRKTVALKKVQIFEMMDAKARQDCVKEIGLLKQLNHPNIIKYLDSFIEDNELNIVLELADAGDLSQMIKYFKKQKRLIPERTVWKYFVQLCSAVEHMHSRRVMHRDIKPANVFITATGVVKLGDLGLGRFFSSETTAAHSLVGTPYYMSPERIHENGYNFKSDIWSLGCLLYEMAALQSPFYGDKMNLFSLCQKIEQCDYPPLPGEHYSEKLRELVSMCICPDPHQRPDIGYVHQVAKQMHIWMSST
The target is the same in experiment [17]. Conditions: at 1 µM.
The target of experiment [18] is Serine/threonine-protein kinase Nek7 (Homo sapiens) (UniProt Q8TDX7). Conditions: at 0.1 µM.
Serine/threonine-protein kinase Nek7 (Homo sapiens), sequence (Q8TDX7 whole entry, looked up): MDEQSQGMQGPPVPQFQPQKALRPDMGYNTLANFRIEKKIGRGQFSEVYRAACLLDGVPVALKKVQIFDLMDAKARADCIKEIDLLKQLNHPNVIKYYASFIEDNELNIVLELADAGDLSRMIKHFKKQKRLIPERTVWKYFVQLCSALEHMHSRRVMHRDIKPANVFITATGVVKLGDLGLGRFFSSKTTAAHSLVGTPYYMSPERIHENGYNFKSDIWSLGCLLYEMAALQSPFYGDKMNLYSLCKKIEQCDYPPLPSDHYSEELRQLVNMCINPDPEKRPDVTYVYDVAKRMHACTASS
The target is the same in experiment [19]. Conditions: at 1 µM.
The target in experiment [20] is T7, Serine/threonine-protein kinase Nek9 (Homo sapiens) (UniProt Q8TD19).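 Note: reported value is the mean percent inhibition of NEK9.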
T7 sequence (whole entry): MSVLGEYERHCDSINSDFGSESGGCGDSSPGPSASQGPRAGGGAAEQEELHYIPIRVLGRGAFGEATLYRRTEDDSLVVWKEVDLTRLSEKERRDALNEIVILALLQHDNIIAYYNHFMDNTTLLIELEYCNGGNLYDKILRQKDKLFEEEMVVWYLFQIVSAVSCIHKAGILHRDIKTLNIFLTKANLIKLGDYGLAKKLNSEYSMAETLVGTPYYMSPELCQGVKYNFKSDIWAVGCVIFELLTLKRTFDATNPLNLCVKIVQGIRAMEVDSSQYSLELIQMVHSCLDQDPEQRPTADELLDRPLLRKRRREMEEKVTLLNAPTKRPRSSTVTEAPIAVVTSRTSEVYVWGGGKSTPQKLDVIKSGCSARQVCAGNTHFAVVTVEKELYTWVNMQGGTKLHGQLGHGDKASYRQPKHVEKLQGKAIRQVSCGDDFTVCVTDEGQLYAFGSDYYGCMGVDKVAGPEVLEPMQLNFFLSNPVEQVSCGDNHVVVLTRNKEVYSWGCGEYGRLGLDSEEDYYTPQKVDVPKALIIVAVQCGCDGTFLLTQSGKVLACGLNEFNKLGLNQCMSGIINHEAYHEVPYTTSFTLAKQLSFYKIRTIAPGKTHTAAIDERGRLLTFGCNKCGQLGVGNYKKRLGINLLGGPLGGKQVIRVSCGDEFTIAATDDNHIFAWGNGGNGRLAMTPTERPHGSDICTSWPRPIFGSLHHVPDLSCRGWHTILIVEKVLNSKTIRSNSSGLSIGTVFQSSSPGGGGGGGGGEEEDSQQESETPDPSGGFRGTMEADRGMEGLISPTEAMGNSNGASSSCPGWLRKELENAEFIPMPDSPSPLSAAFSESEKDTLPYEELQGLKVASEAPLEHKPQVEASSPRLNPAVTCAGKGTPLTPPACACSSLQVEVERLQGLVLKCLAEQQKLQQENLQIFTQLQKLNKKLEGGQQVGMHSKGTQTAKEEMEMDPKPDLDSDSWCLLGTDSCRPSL
As to conditions: at 0.1 µM.

Each structure is given as a SMILES string.

As usually defined, the inhibition is the drop in the measured response relative to a control, in per cent.

Casein kinase II subunit alpha (Homo sapiens), sequence (P68400 whole entry, looked up): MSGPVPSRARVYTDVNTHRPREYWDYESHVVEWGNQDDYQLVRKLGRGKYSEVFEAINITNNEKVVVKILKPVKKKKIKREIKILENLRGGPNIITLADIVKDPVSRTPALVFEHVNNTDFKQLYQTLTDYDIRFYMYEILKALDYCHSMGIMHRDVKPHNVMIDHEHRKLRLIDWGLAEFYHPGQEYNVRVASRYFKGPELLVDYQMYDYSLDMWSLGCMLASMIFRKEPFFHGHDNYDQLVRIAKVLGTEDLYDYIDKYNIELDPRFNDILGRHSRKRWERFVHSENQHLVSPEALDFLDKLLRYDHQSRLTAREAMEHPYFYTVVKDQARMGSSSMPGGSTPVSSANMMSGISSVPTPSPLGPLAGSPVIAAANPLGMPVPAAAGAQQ
Sphingosine kinase 1 (Homo sapiens), sequence (Q9NYA1 whole entry): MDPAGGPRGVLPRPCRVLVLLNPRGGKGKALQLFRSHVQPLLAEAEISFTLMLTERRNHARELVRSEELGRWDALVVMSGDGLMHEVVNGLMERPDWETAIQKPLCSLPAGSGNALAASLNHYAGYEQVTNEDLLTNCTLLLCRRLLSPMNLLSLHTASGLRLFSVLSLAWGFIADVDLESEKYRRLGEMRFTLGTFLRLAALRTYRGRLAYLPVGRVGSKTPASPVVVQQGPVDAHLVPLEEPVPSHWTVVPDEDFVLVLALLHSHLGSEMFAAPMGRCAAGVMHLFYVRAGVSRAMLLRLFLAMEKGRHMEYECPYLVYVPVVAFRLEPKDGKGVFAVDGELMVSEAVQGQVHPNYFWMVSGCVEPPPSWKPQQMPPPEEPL

Turning to `COc1cccc(Nc2nccc(-c3cnn4ncccc34)n2)c1`, the inhibition in experiment [1] is -2.02%; in experiment [2] it was 0.58%; in experiment [3], -1.48%; in experiment [4], 8.12%; in experiment [5] it was 40.9%; in [6] it was 11.6%. For the same compound, the inhibition in experiment [7] turned out to be 53.6%; in experiment [8] it was 5.19%; in [9] it was 27.1%; in experiment [10], 3.06%; in experiment [11] it was 18.1%; in [12] it was 3.3%. The inhibition is 18.3% in [13]; 4.5% in [14]; 5.64% in experiment [15]; 3.79% in experiment [16]; 1.04% in experiment [17]; -0.48% in [18]. The figures for the inhibition in [19] and in [20] were 4.19% and 10.7%, respectively.

The values are drawn from ChEMBL document CHEMBL1961873, “Compounds: GSK PKIS; Assays: Nanosyn kinase panel” (2012).
